From PubChem
Shown are actives, neighbours in structure and some others; about 1.1% of the full set was active somewhere.
HDAC3 inhib: inhibitors of human histone deacetylase 3; 320,000 compounds, 0.15% hits; O15379; inhibition, % at 8.3 µM; recombinant HDAC3, fluorogenic peptide/trypsin coupled, fluorescence; in the data active = inhibition above about 26%, passing the limit was not always enough
Target sequence (O15379 whole entry, looked up): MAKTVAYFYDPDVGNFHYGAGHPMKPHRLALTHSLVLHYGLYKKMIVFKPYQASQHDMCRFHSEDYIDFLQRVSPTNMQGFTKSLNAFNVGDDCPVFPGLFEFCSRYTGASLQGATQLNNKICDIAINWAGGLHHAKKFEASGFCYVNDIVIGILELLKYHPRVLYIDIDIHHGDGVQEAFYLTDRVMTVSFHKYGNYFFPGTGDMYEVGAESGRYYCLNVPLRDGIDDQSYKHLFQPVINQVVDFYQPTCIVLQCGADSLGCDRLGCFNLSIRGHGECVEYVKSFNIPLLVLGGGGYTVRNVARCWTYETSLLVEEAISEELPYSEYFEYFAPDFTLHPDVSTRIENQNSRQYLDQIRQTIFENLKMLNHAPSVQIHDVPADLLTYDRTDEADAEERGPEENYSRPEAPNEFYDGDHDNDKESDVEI
IDE inh: inhibits human insulin-degrading enzyme in HEK cells. FAbetaB cleavage, fluorescence polarization. P14735. 320,000 compounds, 0.41% hits. inhibition, % at 5.59 µM;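 active = percent inhibition above the average of all tested compounds plus 3 SD, set per screening campaign, cut at about 16% in these data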;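 also: IDE supplied by intact live HEK cells; FP after avidin binding of uncleaved biotin substrate so inhibition keeps polarization high; 0% = DMSO wells and 100% = 60 µM reference IDE inhibitor Ii1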
LANA-H2B inh: blocks KSHV LANA binding to histone H2A/H2B; inhibition, % (concentration not given with the values); 320,000 compounds, 0.6% hits; Q9QR71; cell-free LANA-H2A/H2B peptide, fluorescence polarization; in the data active = inhibition mostly above about 10%, no sharp cut-off; inactive = mostly below about 6.7%
IDE cell activ: activators of human insulin-degrading enzyme in cells | P14735 | HEK cells, FAbeta-B cleavage, fluorescence polarization; 0% vehicle, 100% cell-free pure enzyme wells | activation, % at 5.96 µM | 340,000 compounds, 0.073% hits | AID 493087;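 active = activation above the mean of all tested compounds plus 3 SD, set per screening campaign, cut at about 17% in these data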
IDE cell inh cf: confirmation of human insulin-degrading enzyme inhibitors in cells. shares compounds with IDE inh. HEK cells, FAbetaB cleavage, fluorescence polarization. inhibition, % at 5.59 µM. 1,200 compounds, 51% hits. AID 435028;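 active = mean inhibition across triplicate wells above the cutoff set by the earlier primary insulin-degrading enzyme screen, cut at about 16% in these data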;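 also: 0% = DMSO wells and 100% = 60 µM reference IDE inhibitor Ii1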
HEK293 tox: HEK cell cytotoxicity, counter-screen for IDE inhibitors | HEK293 cytotoxicity, ATP luminescence | inhibition, % at 5.59 µM | AID 449730 | shares compounds with IDE inh | 1,200 compounds, 28% hits; in the data active = inhibition above about 22%;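 also: 0% = vehicle wells and 100% = reference cytotoxic drug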
Numbers without * were called inactive; / = not tested or not shown; + = active, no number.

SMILES	HDAC3 inhib	IDE inh	LANA-H2B inh	IDE cell activ	IDE cell inh cf	HEK293 tox
Cc1ccc(S(=O)(=O)NCc2ccc(C(=O)NCCc3ccc(S(N)(=O)=O)cc3)cc2)cc1	1	7	0	-4	/	/
CC(C)(C)N(Cc1ccccc1)C(=O)COC(=O)c1ccc(Br)o1	7	1	-3	3	/	/
CN(c1ccccc1)c1ccc(/C=C/[N+](=O)[O-])cc1	6	32*	-1	-51	26*	117*
CCc1nnc(/N=C/c2c(O)n(-c3ccc(Cl)cn3)c(=O)c3ccccc23)s1	0	17*	7	5	7	10
Cc1c(-n2cc(C(=O)c3cc(Cl)ccc3O)cc(C#N)c2=O)c(=O)n(-c2ccccc2)n1C	2	17*	8	-12	25*	4
COc1cccc(C2C(C(=O)c3sc(C)nc3C)=C(O)C(=O)N2CCN2CCOCC2)c1OC (stereo not drawn)	0	4	-6	3	/	/
COc1ccc(C(=O)N/N=C/c2sc3ccccc3c2O)cc1	10	17*	+	-27	33*	87*
CCn1c(=O)c(C(=O)CN2CCCc3ccccc32)c(N)n(Cc2ccccc2)c1=O	-1	37*	-4	-4	10	17
Cc1c(-c2ccccc2)oc2c(C(=O)N3CCN(c4ccccc4F)CC3)cccc2c1=O	-3	8	1	-11	/	/
COc1ccccc1C(=O)NCC(=O)OCC(=O)c1ccc2c(c1)-c1ccccc1C2	-4	22*	-1	-7	6	9
CCOCCn1c(CN2CCCC(C)C2)nc2c1c(=O)n(C)c(=O)n2C (stereo not drawn)	-1	1	1	3	/	/
COc1cc(Cl)c(C)cc1NC(=O)CC1CCCC1	7	0	1	1	/	/
O=c1cc(C2CCCCC2)[nH]c(=O)[nH]1	/	/	/	6	/	/
Cc1cccc(N2C(=O)CC(N3CCN(c4ccccn4)CC3)C2=O)c1 (stereo not drawn)	-1	0	0	0	/	/
COc1cccc2sc(Nc3nc(-c4ccncc4)cs3)nc12	0	17*	-2	-8	4	61*
Cc1ccc(C)c(S(=O)(=O)/N=C2\C=C(NS(=O)(=O)c3ccccc3)C(=O)c3ccccc32)c1	1	-5	31*	3	/	/
Fc1cccc(C[n+]2csc3ccccc32)c1	8	22*	4	-38	11	12
COc1ccc(/C=c2\s/c(=C/C(=O)c3ccc(C)cc3)[nH]c2=O)cc1OC	2	79*	-1	-98	78*	7
CC(=O)N/C(=C\c1ccccc1)C(=O)OCC(=O)NC(C)C12CC3CC(CC(C3)C1)C2 (stereo not drawn)	1	17*	7	-1	-5	15
O=C(O)c1ccccc1NC(=O)C1CCN(S(=O)(=O)c2cccc3nsnc23)CC1	-1	-22	1	32*	/	/
NC(CO)(CO)COCc1ccccc1	5	-1	-3	-1	/	/
CC(=Nc1ccccc1)c1sc2ccccc2c1O	2	20*	-1	-43	51*	12
CC(=O)N(c1ccc2oc(=O)sc2c1)S(=O)(=O)c1ccccc1	5	23*	3	-14	11	7
O=c1c2ccccc2sc2ccccc12	/	/	/	1	/	/
Cc1cccc(CS(=O)(=O)Cc2ccc(C(=O)NCCc3ccccc3)o2)c1	16	2	-7	4	/	/
SMILES	HDAC3 inhib	IDE inh	LANA-H2B inh	IDE cell activ	IDE cell inh cf	HEK293 tox
COc1cccc(NC(=O)COC(=O)/C=C/c2c(C)nn(-c3ccccc3)c2C)c1	13	25*	-4	-17	21*	11
COc1cccc(C2=CC(c3ccc(C)cc3)n3ncnc3N2)c1 (stereo not drawn)	0	1	5	/	/	/
CC(C)Oc1ccc(C(=O)Nc2c3c(nn2-c2ccccc2)CS(=O)(=O)C3)cc1	-9	-3	-1	-1	/	/
O=C(NCCc1ccccc1)C1CCN(C2CCN(C(=O)CC3=CCCCC3)CC2)CC1	-1	5	-2	-2	/	/
COc1ccc([N+](=O)[O-])cc1NC(=O)C1CCCCC1C(=O)O (stereo not drawn)	-9	4	-4	-1	/	/
OC(COc1cccc2ccccc12)CN1CCN(c2ccccc2)CC1 (stereo not drawn)	1	2	-4	5	/	/
O=C(Nc1ccc(S(=O)(=O)Nc2cnc3ccccc3n2)cc1)c1ccc(Cl)cc1Cl	-7	9	2	/	/	/
CCCC(NC(=O)c1c(C)noc1C)C12CC3CC(CC(C3)C1)C2 (stereo not drawn)	6	3	4	2	/	/
CCOC(=O)Cc1csc(-n2sc3ccccc3c2=O)n1	5	17*	1	-25	13	28*
COc1cccc2sc(Nc3nc4ccc(NC(C)=O)cc4s3)nc12	-13	24*	8	-16	7	117*
O=C(NNC(=O)c1ccc(Cl)cc1Cl)c1csc(-c2cccnc2)n1	-1	21*	1	0	9	11
O=c1c2[nH]c3ccc(F)cc3c2ncn1CC1CCCO1 (stereo not drawn)	-4	7	-2	0	/	/
O=C1CCC(C(=O)N2CCSCC2)CN1CCc1cccc(F)c1 (stereo not drawn)	-9	-1	0	-3	/	/
Cc1ccc(C2=NN=C(NC(=O)CSc3nncn3C)SC2)cc1	4	24*	8	-19	12	11
COc1ccc(N2CCN(C(c3cccs3)C(C)NC(=O)C(=O)N3CCCC3)CC2)cc1 (stereo not drawn)	5	3	-1	2	/	/
COc1ccc(C2C(C(N)=O)=C(C)Nc3nc(CCCO)nn32)cc1OC (stereo not drawn)	2	5	-7	0	/	/
CN(C)c1ccc(/C=C(\C#N)C(=O)Nc2nc3c(s2)CCN(Cc2ccccc2)C3)cc1	9	38*	-12	-28	58*	11
O=C(c1ccccc1)c1ccc(O)cc1O	2	19*	45*	-26	40*	5
OCC[C@@H]1C[C@H](O)[C@@H](O)[C@]2(Cc3ccccc3CO2)O1	-2	4	-2	4	/	/
CN1CCc2c(sc(/N=C/c3c[nH]c4ccccc34)c2C#N)C1	0	2	38*	/	/	/
CCCNC(=O)c1ccccc1NC(=O)Cc1ccc(OC)c(S(=O)(=O)N2CCOCC2)c1	3	-4	4	0	/	/
O=C(Cc1ccccc1[N+](=O)[O-])N1CCN(c2ccc(F)cc2)CC1	1	1	0	3	/	/
COC(=O)CC1=C(C(=O)OC)[C@@H](c2ccccc2[N+](=O)[O-])C(C#N)=C(N)O1	-2	8	1	5	/	/
CCCCOn1c(C)c(C(C)=O)c2c3no[n+]([O-])c3ccc21	1	5	13*	0	/	/
O=C1CC(c2ccccc2F)c2c(c3ccccc3[nH]c2=O)O1 (stereo not drawn)	1	3	-1	-4	/	/
CCc1cc(Cn2nc(-c3ccccc3)cc2C(=O)NCc2cccc(Br)c2)on1	14	0	0	1	/	/
Cc1cccc(C(=O)NCC(c2ccc(F)cc2)N2CCOCC2)c1 (stereo not drawn)	-2	16*	-2	6	7	7
